Shown are actives, neighbours in structure and some others; about 2.6% of the full set was active somewhere.
pPAFAH FP inh – pPAFAH enzyme inhibitors, primary screen, biochemical, fluorescence polarization, human. inhibition, % at 3.39 µM. actives 1.5% (n = 330,000). recombinant pPAFAH, FP-rhodamine probe fluorescence polarization;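 active = inhibition above the mean inhibition across the screen plus 3 SD, cut at about 25% in these data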;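 also: inhibitors block binding of the rhodamine activity-based probe so polarization drops; 0% = enzyme with DMSO and 100% = wells lacking pPAFAH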
PAFAH2 FP inh – PAFAH2 enzyme inhibitors, primary screen, biochemical, fluorescence polarization, human | Platelet-activating factor acetylhydrolase 2, cytoplasmic (Homo sapiens), Q99487 | recombinant PAFAH2, FP-rhodamine activity probe | inhibition, % at 3.39 µM | actives 0.99% (n = 340,000);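 active = inhibition above the mean over all tested compounds plus 3 SD, cut at about 30% in these data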;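 also: inhibitors block probe labeling of enzyme so polarization drops; 0% = enzyme with DMSO and 100% = wells lacking PAFAH2 protein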
PAFAH1B3 inh – PAFAH1B3 enzyme inhibitors, primary screen, biochemical, fluorescence polarization, human; recombinant PAFAH1B3, FP-rhodamine probe; Platelet-activating factor acetylhydrolase IB subunit alpha1 (Homo sapiens), Q15102; actives 0.28% (n = 340,000); AID 492972, 2010; inhibition, % at 3.39 µM;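 active = inhibition above the screen-wide average of all tested compounds plus 3 SD, cut at about 25% in these data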;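 also: 0% = enzyme with DMSO only and 100% = wells lacking PAFAH1B3 protein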
Target sequence (Q15102 whole entry, looked up): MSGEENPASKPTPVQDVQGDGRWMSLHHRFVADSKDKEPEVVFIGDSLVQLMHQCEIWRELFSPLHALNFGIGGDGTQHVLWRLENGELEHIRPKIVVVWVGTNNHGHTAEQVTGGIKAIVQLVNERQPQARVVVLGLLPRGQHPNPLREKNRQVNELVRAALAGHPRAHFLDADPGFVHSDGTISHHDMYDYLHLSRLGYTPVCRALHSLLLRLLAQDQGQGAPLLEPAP
PAFAH1B2 FP inh – PAFAH1B2 enzyme inhibitors, primary screen, biochemical, fluorescence polarization, human. Platelet-activating factor acetylhydrolase IB subunit alpha2 (Homo sapiens), P68402. AID 492953, 2010. recombinant PAFAH1B2, FP-rhodamine activity probe. actives 1.2% (n = 340,000). inhibition, % at 3.39 µM;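 active = inhibition above the mean of all tested compounds plus 3 SD, cut at about 24% in these data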;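 also: 0% = enzyme with DMSO and 100% = wells lacking PAFAH1B2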
Target sequence (P68402 whole entry, looked up): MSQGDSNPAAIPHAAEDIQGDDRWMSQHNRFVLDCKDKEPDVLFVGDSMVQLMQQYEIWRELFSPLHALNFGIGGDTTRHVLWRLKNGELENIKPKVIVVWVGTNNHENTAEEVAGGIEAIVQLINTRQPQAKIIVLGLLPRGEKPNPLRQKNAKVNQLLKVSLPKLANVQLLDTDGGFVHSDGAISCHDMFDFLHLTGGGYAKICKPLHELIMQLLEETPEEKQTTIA
PKA-R1A act – activators of PKA-R1A holoenzyme, primary screen, biochemical, fluorescence polarization, Cy5-IP20, bovine R1A, mouse PKAc; PKA-R1A dissociation; scaled: DMSO 0%, 113 µM cGMP 100%; actives 0.083% (n = 340,000); activation, % at 11.4 µM; cAMP-dependent protein kinase type I-alpha regulatory subunit (Bos taurus) + …;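 active = percent activation above the mean of all tested compounds plus 3 SD, cut at about 19% in these data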;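 also: higher means more PKAc released from R1A so a rise in polarization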
PKA-R2B activ – activators of PKA-R2B holoenzyme, primary screen, biochemical, fluorescence polarization, Cy5-IP20, human | actives 0.079% (n = 340,000) | PKA-R2B holoenzyme dissociation; R2B truncated from residue 108, S112A mutant; 0% DMSO only, 100% 113 µM cGMP | cAMP-dependent protein kinase catalytic subunit beta (Homo sapiens) + cAMP-dependent … | activation, % at 11.4 µM;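 active = activation above a cutoff set at the mean over all compounds plus 3 SD, cut at about 18% in these data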;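 also: higher means more holoenzyme dissociation and a rise in polarization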
pPAFAH FP conf – pPAFAH (PLA2G7) enzyme inhibitors, confirmation, biochemical, fluorescence polarization, human; shares compounds with pPAFAH FP inh; recombinant pPAFAH, FP-Rh probe fluorescence polarization; inhibition, % at 3.39 µM; actives 72% (n = 2,300); AID 463230, 2010;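 active = mean inhibition of the triplicate above the hit cutoff set for the earlier primary screen, cut at about 25% in these data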;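 also: 0% = enzyme with DMSO and 100% = wells lacking pPAFAH enzyme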
* hit, by the source's call; x = not tested or not shown.

SMILES	pPAFAH FP inh	PAFAH2 FP inh	PAFAH1B3 inh	PAFAH1B2 FP inh	PKA-R1A act	PKA-R2B activ	pPAFAH FP conf
CC(N=Cc1cccc(O)c1O)c1ccccc1 (configuration not stated)	66*	26	24	17	9	-1	17
CCN=c1scc(-c2ccco2)n1/N=C/c1ccc(O)cc1	2	3	11	4	-6	13	x
O=C1C=C(O)c2c(O)cc(O)c(O)c2C1=O	85*	45*	40*	19	-9	-15	52*
N#C/C(=C\c1ccc(O)c(O)c1)C(=O)Nc1cccc2ncccc12	52*	49*	15	10	5	2	70*
CSc1ccc(/C=C/C(=O)OCC(=O)NC2CCCC2)cc1	x	x	x	x	1	-5	x
C=CC[C@@H](CC(=O)N(CCO)Cc1ccccc1)C(=O)N[C@H](C)COC(=O)[C@@H](CC=C)Cc1ccc(F)cc1	3	13	7	11	-1	-6	x
CCOc1ccc2c(c1)C(=O)c1cc(OCC(=O)O)ccc1-2	37*	1	8	3	-5	-2	7
O=C(NCCc1ccccc1)c1coc(=O)c(Br)c1	x	-5	3	4	9	-1	x
CCN(CC)c1ccc(NS(=O)(=O)c2ccc3c(c2)oc(=O)n3C)c(C)c1	40*	-2	-2	2	11	-6	44*
CC(CCc1ccccc1)NC(=O)COC(=O)C(CCC(N)=O)NC(=O)c1ccc(F)cc1 (configuration not stated)	2	-1	1	1	4	-8	x
Clc1ccc(CNc2ccc(CNc3ncn[nH]3)cc2)c(Cl)c1	37*	1	6	8	-6	-9	20
CCN1CCN(C(=S)Nc2ccsc2C(=O)OC)CC1	60*	0	7	4	-6	1	4
Cn1c2ccccc2c2cc(/C=N/NC(=O)c3cc(O)ccc3O)ccc21	57*	24	59*	30*	-12	-12	28*
COc1ccc(/C=C2/C(=O)N(Cc3ccccc3)N=C2C)cc1	5	0	5	-2	-5	-2	x
N#CC1(NC(=O)COC(=O)c2nc(Cl)ccc2Cl)CCCCC1	8	7	10	11	-2	3	x
O=C(O)c1ccccc1Nc1cccc(OCc2ccc3ccccc3n2)c1	36*	11	7	9	-1	5	31*
CCOc1cc(CNc2ccc(O)cc2)cc(Br)c1OCc1ccccc1F	43*	8	18	6	0	-6	20
Cc1ccc(C(NC(=O)C(C)C)c2cc([N+](=O)[O-])c3cccnc3c2O)cc1 (configuration not stated)	54*	17	17	5	0	-16	74*
O=[N+]([O-])C1=C(Nc2cccc3ccccc23)CS(=O)(=O)C1	39*	3	7	10	-8	-2	4
O=C1CC(SCc2nc3ccccc3[nH]2)C(=O)N1c1cccc(F)c1 (configuration not stated)	5	3	8	9	4	1	x
CC1=C([N+](=O)[O-])C(c2cccc(Br)c2)C2=C(N1)c1ccccc1C2=O (configuration not stated)	38*	5	3	6	-6	-3	26*
Cc1c(C(=O)OCC(=O)NCc2ccco2)cccc1[N+](=O)[O-]	4	3	0	0	-2	-9	x
CCN(CC)C(=O)c1cccc(NC(=O)c2ccccc2OCc2c(C)noc2C)c1	-1	10	4	3	5	-13	x
Cc1cc(C(=O)OCC(N)=O)c(C)n1-c1ccccc1	-3	-18	9	0	-12	5	x
Cc1ccc(S(=O)(=O)N2CCN(CCNC(=O)C(=O)NCc3ccccc3)CC2)cc1	3	4	12	9	0	8	x
SMILES	pPAFAH FP inh	PAFAH2 FP inh	PAFAH1B3 inh	PAFAH1B2 FP inh	PKA-R1A act	PKA-R2B activ	pPAFAH FP conf
COc1ccc(C2=NS(=O)(=O)N(C)C(C(=O)Nc3ccc(C(C)=O)cc3)=C2)cc1OC	8	-7	5	2	-1	-1	x
Cc1ccc(S(=O)(=O)NC(CC(=O)O)c2ccco2)cc1 (configuration not stated)	6	-3	-3	9	1	3	x
O=C(O)CC(C(=O)O)N1C(=O)/C(=C/C=C/c2ccco2)SC1=S (configuration not stated)	68*	22	8	5	7	5	10
CC1=NN(c2ccccc2)C(=O)/C1=C/c1c(O)n(-c2ccc(F)cc2)[nH]c1=O	54*	48*	44*	47*	-7	-5	53*
COC(=O)c1ccccc1-c1c2ccc(=N)cc-2oc2cc(N)ccc12	126*	148*	149*	134*	7	-1	132*
COc1ccc(O)c(C(=O)C2c3ccccc3C(=O)N2c2ccc(C)cc2)c1 (configuration not stated)	40*	4	1	4	1	-2	-1
O=C1S/C(=C\C=C\c2ccco2)C(=O)N1c1ccc(O)cc1	37*	-4	0	0	8	-9	6
COc1ccccc1N=Nc1ccc(O)c2ncccc12	44*	6	18	6	4	2	25*
O=C(CCOc1ccccc1)NNC(=O)c1ccccc1	1	-1	10	8	3	-9	x
O=C1CC(N(O)c2ccccc2)C(=O)N1c1cc(Cl)cc(Cl)c1 (configuration not stated)	51*	-4	6	7	-9	-2	8
Cc1cccc(NC(=O)CCCCCN2C(=O)[C@@H]3Cc4ccccc4CN3C2=O)c1	5	12	3	5	5	4	x
O=C(Nc1ccc([N+](=O)[O-])cc1)c1ccccc1F	0	-1	3	-1	6	-7	x
C/C(N)=C(/C#N)C(=O)COC(=O)c1cc(C)n(-c2ccc(F)cc2)c1C	36*	7	7	5	-9	-3	28*
